Among the data in PubChem BioAssay AID624396 (The Scripps Research Institute Molecular Screening Center, 2012) are apoptosis values, retold here.

Activity calls are given as the source filed them.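 The calls were made as follows: active = over 15% of cells apoptotic at 25 µM, or half-maximal dose of 10 µM or lower; inactive = the rest.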

This assay has as its system BCL2 1863. Put plainly: pro-apoptotic nuclear morphology in cancer cells – imaging, DAPI staining, cell line panel, probe, mechanism study for MCL1-BIM inhibitor project, late-stage follow-up (AID 624396). As to conditions: at 25 µM, hits give high values.

`CCN1CCN(C(c2ccc(C(F)(F)F)cc2)c2ccc3cccnc3c2O)CC1` (stereo unspecified): the apoptosis was 21% (active).
